Test results published in PubChem BioAssay (NCI).
The panel holds about 83,000 compounds, 20% with a hit somewhere; the sample as a whole holds those more often.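 Single-dose data. Exposure time 48 hours. Values below 10 considered active.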 A number with no mark means an inactive call. The source made the active and inactive calls.

Tested on: UO-31 renal
Experiment: NCI-60 one-dose screen, 48 h (100 = growth as untreated, 0 = no growth, -100 = all killed)
Details: 10 µM unless noted
Protocol: Growth inhibition of the UO-31 human tumor cell line is measured as a screen for anti-cancer activity. Cells are grown in 96 well plates and exposed to the test compound for 48 hours. Compounds are tested at a single concentration, which is 10^-5 M for most compounds. The reported endpoint is percent growth (GI% or GIPRCNT), where numbers from 0 - 100% represent growth inhibition, and numbers from -100% - 0 represent cell death. For example, a value of 40 represents 60% growth inhibition. A value of 0 means no net growth occurred over the course of the experiment. A value of -40 indicates 40% of cells at the beginning of the experiment died by the end of the experiment. A value of -100 means all cells are dead at the end of the experiment.
NCI-60 Human Tumor Cell Lines Screen was performed using the standard one-dose NCI protocol, which is described in more detail at https://dtp.cancer.gov/discovery_development/nci-60/default.htm.
Compounds with GIPRCNT values below 10 were considered active. Activity score was based on GIPRCNT using the following formula: […]
Score is 0 for GIPRCNT values of 100 or above, 50 for GIPRCNT values of 0, and 100 for GIPRCNT values of -100.

| SMILES | growth |
| --- | --- |
| O=C(Nc1ccc(F)cc1F)c1cc(Br)ccc1O | 1.12% (active) |
| CC1CCCCN1CCCNC(=O)c1ccc2c(c1)sc1nc(-c3ccc(F)cc3)cn12 (stereo not given) | 77% |
| Cc1ccc2cccc(Oc3ccc(Nc4ncnc5onc(-c6ccccc6)c45)cc3)c2n1 | 55.6% |
| O=c1c2cc(F)ccc2sc2c(NCCCNCCO)nc3ccc(Cl)cc3c12 | 58.5% |
| O=C(c1ccccc1)N(C(=S)NCCc1ccc(Cl)cc1)c1ccccc1 | 80% |
| COc1cccc(-c2nn(C)c3sc(C(=O)NCCN4CCN(c5ccccc5F)CC4)cc23)c1 | 65.9% |
| COc1ccccc1C(=O)O/N=C(\N)Cc1cccc2ccccc12 | 70.8% |
| Cc1ccc(C)c(-c2csc(Nc3ccc(C)c(C)c3)n2)c1 | 40.3% |
| Cc1ccc(N=NC2C(=O)N(c3ccc(Cl)cc3)N(c3ccc(Cl)cc3)C2=O)cc1 | 73.1% |
| CCN(CC)c1cc(C)c2cc(NC(=O)c3cccc(OC)c3)ccc2n1 | 81.6% |
| COc1cc(C(=O)O/N=C(\N)Cc2cccc3ccccc23)cc(OC)c1OC | -44.3% (active) |
| CCN1C(=O)N(CC)C2Nn3c(s/c(=C\c4ccccc4F)c3=O)=NC21 (stereo not given) | 65.8% |
| COc1cc(/C=C2\CCC/C(=C\c3cc(CN4CCCCC4)c(O)c(OC)c3)C2=O)cc(CN2CCCCC2)c1O | 58.3% |
| O=C(Cn1cc(COc2ncnc3c2cnn3-c2ccccc2)nn1)Nc1ccccn1 | 62.7% |
| COc1ccc(Br)c(/C=C2\SC(=Nc3ccc(O)cc3)NC2=O)c1 | 49.8% |
| CC1=C(C(=O)OCC2CCN(C(=O)OC(C)(C)C)CC2)[C@@H](c2cccc(C#N)c2)C2=C(CC(C)(C)CC2=O)N1 | 42.1% |
| S=C1NC2(c3ccccc3)CCC(=S)N2c2ccccc21 (stereo not given) | 86.2% |
| Cc1c(-c2csc(-n3nc(C(F)(F)F)cc3C(F)(F)F)n2)no[n+]1[O-] | 85.8% |
| Cc1ccc2[nH]c(=O)cc(-n3nncc3Cn3c4ccccc4c4ccccc43)c2c1 | 73.7% |
| Cc1ccc(F)cc1NC(=O)c1cc(Cl)ccc1Nc1ccccc1 | 23.7% |

| SMILES | growth |
| --- | --- |
| COc1ccc(-c2nsc3c2NC(=O)CC3c2cccc(OC)c2)cc1 (stereo not given) | 46.3% |
| O=C1C(=O)c2c(ccc3ccccc23)-c2ccccc21 | -32.4% (active) |
| O=C(CSc1ncccc1C(=O)O)Nc1ccc(Oc2ccccc2)cc1 | 78.1% |
| C1CCN(c2nc(N3CCCCC3)nc(N3CCOCC3)n2)CC1 | 99.5% |
| COC(=O)[C@H]1CCCN1C(=O)[C@H]1CCCN1C(=O)[C@H](Cc1c[nH]c2ccccc12)NC(=S)Nc1cc(C(F)(F)F)cc(C(F)(F)F)c1 | 45.5% |
| CC1=C(CC(=O)c2cccc([N+](=O)[O-])c2)C(=O)c2ccccc2C1=O | -64.3% (active) |
| NCCCNc1nc2ccccc2c2c(=O)c3cc(F)ccc3sc12 | 23% |
| COc1ccc(Cn2c(Br)c3c(c2-c2cc(OC)c(OC)c(OC)c2)CCc2sc(NC(=O)c4ccc(OC)cc4)nc2-3)cc1 | 47.4% |
| COC(=O)/C(=C\c1c(-c2ccccc2)[nH]c2ccccc12)S(C)(=O)=O | 41.5% |
| O=S1(=O)N(Cc2ccccc2)[C@@H](Cc2ccccc2)C2O[C@H]2[C@H](Cc2ccccc2)N1Cc1ccccc1 (stereo not given in full) | 68.1% |
| COc1cc(NC(=O)CCSc2nc3ccccc3c(=O)n2Cc2ccccc2)cc(OC)c1OC | 45.7% |
| COc1ccc(C(O)(CCC(C)C)C(CN2CCOCC2)c2ccc(Cl)cc2)cc1 (stereo not given) | 62.8% |
| O=C(Nc1ccc(Cl)cc1F)c1cc(I)ccc1O | 34% |
| COc1ccc(/C=C/C(=O)c2ccc3cc(OC)c(OC)cc3c2)cc1OC | 27.7% |
| Cn1cc(-c2ccc3ncc(-c4ccc(CC(=O)Nc5cc(C(C)(C)C)no5)cc4)nc3c2)cn1 | 2.84% (active) |
| O=CCCCC(O)C=O (stereo not given) | 81.5% |
| O=C1c2cc(Cl)ccc2Oc2cc([N+](=O)[O-])ccc2N1c1ccc(F)cc1F | 71.2% |
| CCOC(=O)C1(C(=O)OCC)N=C(c2ccccc2)C=C1c1ccccc1 | 76% |
| Cn1nc(C(F)(F)F)c(-c2ccc(Cl)c(C(F)(F)F)c2)c1-c1ccc(OCc2ccc(Cl)cc2)cc1O | -6.34% (active) |
| O=C(NC1C(O)OC(CO)C(O)C1O)NS(=O)(=O)c1ccc(Cl)cc1 (stereo not given) | 77.1% |
